From PubChem BioAssay (Tox21)
Records with an inconclusive call do not appear. The source made the active and inactive calls. Unless noted, the call rests on the fitted dose curve; in most records, active means well fitted curve in the direction sought with a large enough effect in the repeat runs; inconclusive means weak or mixed curves; inactive means no such curve, though single readings can be large; an effect the other way counts as inactive or inconclusive.

Experiments:
[1] = qHTS assay to identify small molecule antagonists of the progesterone receptor (PR) signaling pathway - cell viability counter screen (AID 1346798); conditions: PR-UAS-bla HEK293T viability, CellTiter-Glo luminescence, 16 h; series mostly up to 92.4 µM; further: nearly all actives have a fitted effect of over 50% in size; further: potency means the concentration at half of the fitted maximal effect
Outline: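 ATP content as viability readout: CellTiter-Glo luminescence, 30 min room temperature, in PR-UAS-bla HEK293T cells after 16 hr compound/R5020 treatment at 37C and 5% CO2.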

[2] = qHTS assay to identify small molecule agonists of the progesterone receptor (PR) signaling pathway - cell viability counter screen (AID 1346799; calls by dose curve; further: nearly all actives have a fitted effect of over 45% in size; further: potency means the concentration at half of the fitted maximal effect); conditions: PR-UAS-bla HEK293T viability, CellTiter-Glo luminescence, 16 h; series mostly up to 92.4 µM
Outline: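 Cytotoxicity in PR-bla HEK293T cells: 16 h compound, 37C; CellTiter-Glo added post-FRET read; luminescence after 30 min RT.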

[3] = qHTS assay to identify small molecule antagonists of the TGF-beta/Smad signaling pathway - cell viability counter screen (AID 1346824); conditions: SBE-bla HEK293T viability, CellTiter-Glo luminescence; series mostly up to 76.8 µM; further: nearly all actives have a fitted effect of over 50% in size; further: potency means the concentration at half of the fitted maximal effect
Outline: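 SBE-bla HEK 293T cells, incubated overnight, then compound plus 0.25 ng/mL TGF-beta1 (stock added) for 5 hr at 37 C. Viability was read in the same wells by CellTiter-Glo luminescence after 30 min at room temperature.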

[4] = qHTS assay to identify small molecule agonists of the TGF-beta/Smad signaling pathway - cell viability counter screen (AID 1346829); conditions: SBE-bla HEK293T viability, CellTiter-Glo luminescence, 5 h; series mostly up to 76.8 µM; further: nearly all actives have a fitted effect of over 45% in size; further: potency means the concentration at half of the fitted maximal effect; on activity change, negative = cytotoxicity: top concentration of the series differs between compounds
Outline: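 Luminescence from CellTiter-Glo, read after a 30 min room-temperature incubation, gives cell viability of SBE-bla HEK 293T cells treated 5 hr with compounds at 37 C.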

[5] = qHTS assay to identify small molecule agonists of the TGF-beta/Smad signaling pathway (AID 1346859; active means well fitted activation curve with a large enough effect in the signal ratio in the repeat runs, not every such curve was filed as active; the % refers to the signal ratio); conditions: SBE-bla HEK293T, TGF-beta/Smad beta-lactamase reporter, 5 h; series mostly up to 76.8 µM
Outline: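 Stable Smad binding element-beta-lactamase HEK 293T cells; 5 hr compound exposure at 37 C under 5% CO2; 2 hr room-temperature substrate step; fluorescence excited at 405 nm, collected at 460 nm and 530 nm.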

[6] = target: Thyrotropin-releasing hormone receptor (Homo sapiens) (UniProt P34981); test: qHTS assay to identify small molecule antagonists of the thyrotropin-releasing hormone receptor (TRHR) signaling pathway (AID 1346877; active means well fitted inhibition curve with a large enough effect in the repeat runs, not every such curve was filed as active); conditions: TRHR-HEK293, TRH-induced calcium fluorescence, antagonist mode; series mostly up to 51.3 µM
Outline: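 Human TRHR in HEK293 cells; inhibition of the intracellular calcium rise triggered by 1 nM TRH was followed by fluorescence over 3 min. Compounds were run at 15 concentrations, three replicates each.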

[7] = target: Thyrotropin-releasing hormone receptor (Homo sapiens) (UniProt P34981); test: qHTS assay to identify small molecule agonists of the thyrotropin-releasing hormone receptor (TRHR) signaling pathway (AID 1346891; calls by dose curve;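 further: HEK293 cells expressing TRHR with calcium dye readout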); conditions: TRHR-HEK293 calcium fluorescence, agonist mode; series mostly up to 57.6 µM
Outline: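 In 1536-format, 1500 TRHR-Hek293 cells per well grew 18 h, took up calcium dye for 2 h at 37 °C, received compound, and were read kinetically; 15-point titrations, triplicates.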

[8] = Human pregnane X receptor (PXR) small molecule agonists, qHTS cell viability counter screen (AID 1346977); conditions: PXR-Luc HepG2 viability, CellTiter-Fluor, 24 h; series mostly up to 92.4 µM; further: nearly all actives have a fitted effect of over 50% in size; further: potency means the concentration at half of the fitted maximal effect
Outline: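 Readout is CellTiter-Fluor fluorescence from PXR-Luc HepG2 cells. Plated cells rested 5hr, then were treated with compounds for 24hr at 37C and 5% CO2, with reagent present during the last hour.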

[9] = Caspase-3/7 induction in HepG2 cells by small molecules, qHTS assay (AID 1346978); conditions: HepG2 caspase-3/7 activation, Caspase-Glo luminescence, 17 h; series mostly up to 92.4 µM; further: nearly all actives have a fitted effect of over 15% in size
Outline: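 Wild-type HepG2 cells, 2,000/well, settled 5 hr at 37 C and 5% CO2, then compound-treated for 17 hr; caspase-3/7 activity read by luminescent Caspase-Glo 3/7 after 30 min at room temperature.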

[10] = Caspase-3/7 induction in CHO-K1 cells by small molecules, qHTS cell viability counter screen (AID 1346979); conditions: CellTiter-Fluor fluorescence, 17 h; series mostly up to 92.4 µM; further: nearly all actives have a fitted effect of over 35% in size; further: potency means the concentration at half of the fitted maximal effect
Outline: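 To flag cytotoxic compounds, treated CHO-K1 wild-type cells were given CellTiter-Fluor at 16hr and read fluorescently after 1hr at 37C; the caspase-3/7 luminescence was measured in these same wells.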
On the % scale 0 is the no-effect control and ±100 the full control effect.

Chain of Thyrotropin-releasing hormone receptor (Homo sapiens) (P34981 whole entry, looked up): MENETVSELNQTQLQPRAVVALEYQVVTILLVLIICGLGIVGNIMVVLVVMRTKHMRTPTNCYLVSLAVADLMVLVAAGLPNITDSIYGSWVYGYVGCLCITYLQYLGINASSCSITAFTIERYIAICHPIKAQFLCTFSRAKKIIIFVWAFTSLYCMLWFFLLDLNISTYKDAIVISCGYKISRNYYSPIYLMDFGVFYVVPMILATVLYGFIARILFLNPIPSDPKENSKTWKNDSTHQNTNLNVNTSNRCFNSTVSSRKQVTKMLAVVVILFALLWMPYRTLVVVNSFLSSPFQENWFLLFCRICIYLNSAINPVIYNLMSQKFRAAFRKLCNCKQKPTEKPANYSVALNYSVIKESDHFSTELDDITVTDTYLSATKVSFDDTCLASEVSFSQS

C/C=C/C(=O)OCC(C)C
inactive: Potency [1] | Potency [2] | Potency [3] | Potency [4] | outcome [5] | Potency [6] | Potency [7] | Potency [8] | Potency [9]

Nc1ccc2c(S(=O)(=O)O)cccc2c1S(=O)(=O)O
inactive: Potency [1] | Potency [2] | Potency [3] | Potency [4] | outcome [5] | Potency [6] | Potency [7] | Potency [8]

CCc1cccc(C)c1N(C(=O)C(=O)O)C(C)COC (stereo not drawn)
inactive: Potency [1] | Potency [2] | Potency [3] | Potency [4] | outcome [5] | Potency [6] | Potency [7] | Potency [8] | Potency [9]

Cc1cccc(C)c1C
inactive: Potency [1] | Potency [2] | Potency [3] | Potency [4] | outcome [5] | Potency [6] | Potency [7] | Potency [8] | Potency [9] | Potency [10]

Oc1ccc2c(c1)CCC2
inactive: Potency [1] | Potency [2] | Potency [3] | Potency [4] | outcome [5] | Potency [6] | Potency [7] | Potency [8] | Potency [9] | Potency [10]

CCCCCCCCCCCC(=O)Cl
inactive: Potency [1] | Potency [2] | Potency [3] | Potency [4] | outcome [5] | Potency [6] | Potency [7] | Potency [8] | Potency [9] | Potency [10]

CCC(=O)OC/C=C(\C)CCC=C(C)C
inactive: Potency [1] | Potency [2] | Potency [3] | Potency [4] | outcome [5] | Potency [6] | Potency [7] | Potency [8] | Potency [9]

CCOC(=O)OC(=O)OCC
inactive: Potency [1] | Potency [2] | Potency [3] | Potency [4] | outcome [5] | Potency [6] | Potency [7] | Potency [8] | Potency [9] | Potency [10]

ClC(c1ccccc1)(c1ccccc1)c1ccccc1
inactive: Potency [1] | Potency [2] | Potency [3] | Potency [4] | outcome [5] | Potency [6] | Potency [7] | Potency [8] | Potency [9] | Potency [10]

CCCCCCCCc1ccc(Nc2ccc(CCCCCCCC)cc2)cc1
inactive: Potency [1] | Potency [2] | Potency [3] | Potency [4] | outcome [5] | Potency [6] | Potency [7] | Potency [8] | Potency [9] | Potency [10]

CCCC(C)C=O (stereo not drawn)
inactive: Potency [1] | Potency [2] | Potency [3] | Potency [4] | outcome [5] | Potency [6] | Potency [7] | Potency [8] | Potency [9] | Potency [10]

CCC(O)CO (stereo not drawn)
inactive: Potency [1] | Potency [2] | Potency [3] | Potency [4] | outcome [5] | Potency [6] | Potency [7] | Potency [8] | Potency [9] | Potency [10]

Cn1c(=O)[nH]c2ncn(C)c2c1=O
inactive: Potency [1] | Potency [2] | Potency [3] | Potency [4] | outcome [5] | Potency [6] | Potency [7] | Potency [8] | Potency [9] | Potency [10]

O=C(O)CN(CCCN(CC(=O)O)CC(=O)O)CC(=O)O
active: Potency [10] 11.6 µM
inactive: activity change, negative = cytotoxicity [1] -17.6% [at 18.9 µM] | activity change, negative = cytotoxicity [2] -13.8% [at 19 µM] | viability change, negative = cytotoxic [3] 5.13% [at 15.8 µM] | activity change, negative = cytotoxicity [4] -5.77% [at 15.8 µM] | activation [5] 0.66% [at 15.8 µM] | activity, negative = inhibition [6] -1.06% [at 10.5 µM] | activation [7] 0.0527% [at 11.8 µM]

Cc1ccc(N=Nc2c(O)ccc3ccccc23)c(C)c1
inactive: Potency [1] | Potency [2] | Potency [3] | Potency [4] | outcome [5] | Potency [6] | Potency [7] | Potency [9]

CN(C)CCOc1ccc(/C(=C(/CCCl)c2ccccc2)c2ccccc2)cc1
inactive: Potency [3] | outcome [5] | Potency [6] | Potency [7]
active: Potency [1] 51 µM | Potency [2] 57.2 µM | Potency [8] 22.8 µM

Cc1ccc2sc3cccc(C)c3c2c1
inactive: Potency [1] | Potency [2] | Potency [3] | Potency [4] | outcome [5] | Potency [6] | Potency [7] | Potency [8] | Potency [10]

CCN(CC)c1ccc(C=O)c(O)c1
inactive: Potency [1] | Potency [2] | Potency [3] | Potency [4] | outcome [5] | Potency [8] | Potency [9]

CCCCCCCCCCCCS(=O)(=O)Cl
inactive: activity change, negative = cytotoxicity [1] -16% [at 18.9 µM] | activity change, negative = cytotoxicity [2] -21.2% [at 19 µM] | viability change, negative = cytotoxic [3] -0.792% [at 15.8 µM] | activity change, negative = cytotoxicity [4] 19.7% [at 15.8 µM] | activation [5] 8.04% [at 15.8 µM] | activity, negative = inhibition [6] -4.31% [at 10.5 µM] | activation [7] 0.0016% [at 11.8 µM] | activity change, negative = cytotoxicity [8] 2.87% [at 19 µM] | caspase activation [9] -0.157% [at 19 µM] | activity change, negative = cytotoxicity [10] 5.87% [at 19 µM]

CCCCCN=C(N)N/N=C/c1c[nH]c2ccc(OC)cc12
active: Potency [1] 23.7 µM | Potency [2] 16.8 µM | Potency [3] 26.8 µM | Potency [4] 23.9 µM | Potency [8] 18.8 µM | Potency [10] 29.8 µM
inactive: Potency [6] | Potency [7]

O=[N+]([O-])c1ccc(O)c2ncccc12
active: Potency [1] 0.531 µM | Potency [10] 8.41 µM
inactive: Potency [2] | Potency [3] | Potency [4] | outcome [5] | Potency [9]

[Cl][Eu]([Cl])[Cl]
inactive: Potency [1] | Potency [2] | Potency [3] | Potency [4] | outcome [5] | Potency [6] | Potency [7] | Potency [8] | Potency [10]

O=c1cc[nH]cc1
inactive: Potency [1] | Potency [2] | Potency [3] | Potency [4] | outcome [5] | Potency [6] | Potency [7] | Potency [8] | Potency [9] | Potency [10]
